Measurements as given in PubChem BioAssay.

tested on: glycogen synthase kinase-3 (GSK3A per assay name; protocol says GSK3B); assay: GSK3 binders on small-molecule microarrays, primary screen, biochemical, small-molecule microarray, 635 nm fluorescence, GSK3A (AID 1103); conditions: small-molecule microarray binding, fluorescence 635 nm; higher = more signal; also: the record names both GSK3A and GSK3B

SMILES	composite z-score
O=C(O)[C@H](Cc1ccccc1)n1cc(-c2ccccn2)nn1	0.507
COC(=O)c1c(CC[C@@H](CO)NC(=O)N[C@H](Cn2cc(-c3ccccc3C)nn2)C(C)C)oc(C(C)=O)c1C(=O)OC	-0.79
COc1ccc(NN2C(C(O)c3ccco3)C=CC3C(=O)N(C4CCCCC4)C(=O)C32)cc1 (stereo not given)	1.32
Cc1c(NC(=O)/C(C#N)=C/C=C/c2ccc(N(C)C)cc2)c(=O)n(-c2ccccc2)n1C	1.02
CN1C2C=C(CCCO)C(C3C(=O)N(C(N)=O)C(=O)C32)C1c1cccs1 (stereo not given)	0.386
CC(C)CNC(=O)[C@@]1(c2ccc([N+](=O)[O-])cc2)CC(=O)N(C2CCCCC2)[C@@H]1c1ccc(CO)cc1I	-0.198
COCCOC(=O)N1C(=O)[C@@]2(c3cc(C#CC4(O)CCCCCC4)ccc31)[C@H](C(N)=O)[C@H]1C(=O)O[C@H](c3ccccc3)[C@H](c3ccccc3)N1[C@@H]2c1ccc(O)cc1	1.01
COC(=O)[C@@]1(Cc2ccccc2)[C@H]2c3cc(C(=O)N4CCCC4)n(Cc4cc(F)cc5c4OCOC5)c3C[C@H]2CN1C(=O)c1ccccc1	0.0232
CCOC(=O)C[C@H]1[C@H](OC(=O)c2ccccc2-c2ccccc2)[C@@H](NC(=O)CC(C)C)c2cc(OCCCO)ccc2N1C(=O)c1ccc2ccccc2n1	0.561
C=CCN1Cc2ccccc2C[C@@]2(N=C(c3ccc(OCCCO)cc3)O[C@H]2c2ccccc2)C1=O	1.26
COCCOC(=O)N1C(=O)[C@@]2(c3cc(C#CC4(O)CCCCCC4)ccc31)[C@H](C(=O)N1CCCCCCC1)[C@H]1C(=O)O[C@H](c3ccccc3)[C@H](c3ccccc3)N1[C@@H]2c1ccc(OCCO)cc1	1.35
CN1C(=O)C2C=CC(C(O)c3c(F)cccc3Cl)N(Nc3ccccc3)C2C1=O (stereo not given)	-0.0475
CCCC=C(CCC)[C@@H](NP(=O)(c1ccccc1)c1ccccc1)c1ccc(C(F)(F)F)cc1	0.734
O=C1O[C@@H](c2ccccc2)[C@@H](c2ccccc2)N2[C@@H](c3ccc(O)cc3)[C@]3(C(=O)Nc4ccc(C#CCCO)cc43)[C@@H](C(=O)NC[C@H](O)c3ccccc3)[C@H]12	-0.375
CCN(CC)c1ccc(N2CC=CC34O[C@@H]5/C=C\CCC(C)OC(=O)C5[C@H]3C(=O)N(CCO)[C@@H]4C2=O)cc1 (stereo not given in full)	-0.565
Cc1ccc(S[C@]2(C(=O)NCCN3CCOCC3)CC(=O)N(Cc3ccccc3C(F)(F)F)[C@@H]2c2ccc(CO)cc2I)cc1	-0.728
C=CCNC(=O)[C@@H]1[C@H]2C(=O)O[C@H](c3ccccc3)[C@H](c3ccccc3)N2[C@H](c2ccc(OCCO)cc2)[C@@]12C(=O)N(C(=O)OCCOC)c1ccc(C#CC3=CCCCC3)cc12	1.28
COC(=O)[C@@]1(Cc2ccccc2)[C@H]2c3cc(C(=O)N4CCCC4)[nH]c3C[C@H]2CN1C(=O)c1ccccc1	0.0863

SMILES	composite z-score
C=CCOC(=O)[C@@H]1[C@H]2C(=O)O[C@H](c3ccccc3)[C@H](c3ccccc3)N2[C@H](c2ccc(OCCOC(=O)[C@H]3C[C@H]4C(=O)N[C@@H](CCCC[N+](C)(C)C)C(=O)N4[C@H]3c3ccc(O)cc3)cc2)[C@@]12C(=O)Nc1ccc(I)cc12	1.33
COc1c(C)cc(-c2cc3c(c(Cc4ccccc4)n2)[Si](C(C)C)(C(C)C)OC3)cc1C	-0.0485
COCCOC(=O)N1C(=O)[C@@]2(c3cc(C#CC4(O)CCCCCC4)ccc31)[C@H](c1ccccc1OCCO)N1[C@H](c3ccccc3)[C@H](c3ccccc3)OC(=O)[C@H]1[C@@H]2C(N)=O	1.28
CC(C)C(O)C1C=CC2C(=O)N(C)C(=O)C2N1Nc1ccccc1 (stereo not given)	0.686
CC(=O)N1Cc2ccccc2C[C@]2(N=C(c3ccc(OCCCO)cc3)O[C@@H]2c2ccccc2)C1=O	1.26
CCOC(=O)[C@@H]1[C@@H]2C(=O)N(CC)C(=O)[C@@H]2C[C@@H]1Sc1ccccc1	0.177
O=C1OCCC=C[C@H]2OC34C=CCN(c5ccc(Cl)cc5)C(=O)[C@H]3N(CCCCCO)C(=O)[C@@H]4C12 (stereo not given in full)	0.0788
COc1ccc(CCNC(=O)[C@@]2(Sc3ccc(C)cc3)CC(=O)N(Cc3cc(C(F)(F)F)cc(C(F)(F)F)c3)[C@@H]2c2ccc(CO)cc2I)cc1	-0.223
COC(=O)[C@@]1(Cc2ccc(OC)cc2)[C@H]2c3cc(C(=O)N4CCCC4)n(CCc4cc5ccccc5[nH]4)c3C[C@H]2CN1C(=O)c1ccccc1	0.591
COc1ccc(NN2C(C(O)c3ccccn3)C=CC3C(=O)N(C4CCCCC4)C(=O)C32)cc1 (stereo not given)	1.25
CN(C)CCCCNC(=O)[C@H]1C[C@H]2C(=O)N[C@@H](CCCCN(C)C)C(=O)N2[C@H]1c1cccc(OCCO)c1	1.29
CC(C)(C)OC(=O)CC[C@]1(C(=O)O)N=C(c2ccc(OCCCO)cc2)O[C@H]1c1ccccc1	-0.406
COCCOC(=O)N1C(=O)[C@@]2(c3cc(C#Cc4ccc(OC)cc4)ccc31)[C@H](C(=O)NC[C@H](O)c1ccccc1)[C@H]1C(=O)O[C@H](c3ccccc3)[C@H](c3ccccc3)N1[C@@H]2c1ccc(O)cc1	1.35
C[C@]1(C(=O)NC2CC2)c2ccccc2C(=O)N(Cc2ccc(OC(F)(F)F)cc2)[C@H]1c1ccc(CO)cc1	-0.0882
C=CC[C@@]1(C(=O)O)N=C(c2ccc(OCCCO)cc2)O[C@@H]1c1ccccc1	1.06
COC(=O)C1(Cc2ccccc2)C=C2C(=C(C(C)C)C(=O)C2C)CN1 (stereo not given)	-1.51
COc1ccc(C#Cc2ccc3c(c2)[C@]2(C(=O)N3)[C@H](C(=O)N3CCc4cc(OC)c(OC)cc4C3)[C@H]3C(=O)O[C@H](c4ccccc4)[C@H](c4ccccc4)N3[C@@H]2c2ccc(O)cc2)cc1	1.29
